{"source": "PubChem BioAssay (NCATS)", "note": "Results filed as inconclusive are left out. Activity calls are given as the source filed them. Calls follow the shape of the dose curve; as a rule, active = well fitted inhibition curve with a large enough effect; inconclusive = small, poorly fitted or top-dose-only effect; inactive = flat fitted curve, though single readings scatter. Potency is read from the fitted curve at half-maximal effect.", "data": [{"test_system": "GB4", "test": "qHTS profiling for inhibitors of Plasmodium falciparum proliferation (AID 504749); also: nearly all actives have a fitted effect of over 60% in size;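 as to activity, negative = inhibition: 0% = DMSO vehicle and full inhibition = artemisinin control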", "conditions": "P. falciparum in erythrocytes, SYBR Green DNA, 72 h; series mostly up to 28.7 µM; activity, negative = inhibition: at the top concentration", "in_short": "(§1)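 Fluorescence of SYBR Green-bound parasite DNA, read at 485/535 nm, served as the growth measure. Infected erythrocytes were cultured with compound 72 h; artemisinin (0.29 uM) and DMSO wells defined the normalization range.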", "values": [{"smiles": "C[C@](N)(Cc1ccc(O)cc1)C(=O)O", "activity, negative = inhibition": "1.27% (inactive)"}, {"smiles": "OCCN1CCN(CCCN2c3ccccc3Sc3ccc(Cl)cc32)CC1", "Potency": "4.55 µM (active)"}, {"smiles": "CSc1ccc2c(c1)N(CCC1CCCCN1C)c1ccccc1S2", "note": "(stereo not drawn)", "Potency": "10.7 µM (active)"}, {"smiles": "NC(=O)N/N=C/c1ccc([N+](=O)[O-])o1", "Potency": "13.5 µM (active)"}, {"smiles": "CCN(CC)CCSC(=O)C(c1ccccc1)c1ccccc1", "activity, negative = inhibition": "-18% (inactive)"}, {"smiles": "CCN(CC)CCNC(=O)c1c(C)[nH]c(/C=C2\\C(=O)Nc3ccc(F)cc32)c1C", "Potency": "7.57 µM (active)"}, {"smiles": "CC1=C(CC(=O)O)c2cc(F)ccc2/C1=C\\c1ccc(S(C)=O)cc1", "note": "(stereo not drawn)", "activity, negative = inhibition": "-12.7% (inactive)"}, {"smiles": "CN(C)CCCN1c2ccccc2Sc2ccc(Cl)cc21", "Potency": "8.49 µM (active)"}, {"smiles": "CSc1ccc2c(c1)C(N1CCN(C)CC1)Cc1ccccc1S2", "note": "(stereo not drawn)", "Potency": "13.5 µM (active)"}, {"smiles": "C=Cc1c(C)c2cc3[nH]c(cc4nc(cc5nc(cc1[nH]2)C(C)=C5CCC(=O)O)C(CCC(=O)O)=C4C)c(C)c3C=C", "activity, negative = inhibition": "-12.7% (inactive)"}, {"smiles": "OCc1cc(C(O)CNCCCCCCOCCCCc2ccccc2)ccc1O", "note": "(stereo not drawn)", "Potency": "9.53 µM (active)"}, {"smiles": "C[C@]12C[C@H](O)[C@H]3[C@@H](CCC4=CC(=O)CC[C@@]43C)[C@@H]1CC[C@@H]2C(=O)CO", "activity, negative = inhibition": "-7.16% (inactive)"}, {"smiles": "COC(=O)C1=C(C)NC(C)=C(C(=O)OC)C1c1ccccc1[N+](=O)[O-]", "activity, negative = inhibition": "-24% (inactive)"}, {"smiles": "CC1=C(/C=C/C(C)=C/C=C/C(C)=C/C(=O)O)C(C)(C)CCC1", "activity, negative = inhibition": "-16% (inactive)"}, {"smiles": "CC(=O)Oc1ccc(C2(c3ccc(OC(C)=O)cc3)C(=O)Nc3ccccc32)cc1", "Potency": "inactive"}, {"smiles": "CNCCC(Oc1ccc(C(F)(F)F)cc1)c1ccccc1", "note": "(stereo not drawn)", "Potency": "13.5 µM (active)"}, {"smiles": "O=C1NC(=O)[C@@]2(CCOc3ccc(F)cc32)N1", "activity, negative = inhibition": "-8.02% (inactive)"}]}, {"test_system": "HB3", "test": "qHTS profiling for inhibitors of Plasmodium falciparum proliferation (AID 504749)", "conditions": "P. falciparum in erythrocytes, SYBR Green DNA, 72 h; series mostly up to 28.7 µM; activity, negative = inhibition: at the top concentration", "in_short": "as §1", "values": [{"smiles": "C[C@](N)(Cc1ccc(O)cc1)C(=O)O", "activity, negative = inhibition": "2.83% (inactive)"}, {"smiles": "CC(=O)c1ccc2c(c1)N(CCCN(C)C)c1ccccc1S2", "activity, negative = inhibition": "18.1% [at 12.8 µM] (inactive)"}, {"smiles": "CSc1ccc2c(c1)N(CCC1CCCCN1C)c1ccccc1S2", "note": "(stereo not drawn)", "activity, negative = inhibition": "-24.1% (inactive)"}, {"smiles": "NC(=O)N/N=C/c1ccc([N+](=O)[O-])o1", "Potency": "11.2 µM (active)"}, {"smiles": "CCCn1cnc2c1c(=O)n(CCCCC(C)=O)c(=O)n2C", "activity, negative = inhibition": "-18.2% (inactive)"}, {"smiles": "CCN(CC)CCSC(=O)C(c1ccccc1)c1ccccc1", "Potency": "inactive"}, {"smiles": "CCN(CC)CCNC(=O)c1c(C)[nH]c(/C=C2\\C(=O)Nc3ccc(F)cc32)c1C", "Potency": "8.91 µM (active)"}, {"smiles": "CNCCCC1c2ccccc2C=Cc2ccccc21", "activity, negative = inhibition": "-1.35% [at 12.8 µM] (inactive)"}, {"smiles": "CC1=C(CC(=O)O)c2cc(F)ccc2/C1=C\\c1ccc(S(C)=O)cc1", "note": "(stereo not drawn)", "activity, negative = inhibition": "2.07% (inactive)"}, {"smiles": "CC(CN1c2ccccc2Sc2ccccc21)N(C)C", "note": "(stereo not drawn)", "activity, negative = inhibition": "0.876% (inactive)"}, {"smiles": "COCCOC(=O)C1=C(C)NC(C)=C(C(=O)OC/C=C/c2ccccc2)C1c1cccc([N+](=O)[O-])c1", "note": "(stereo not drawn)", "Potency": "11.2 µM (active)"}, {"smiles": "CN(C)CCCN1c2ccccc2Sc2ccc(Cl)cc21", "activity, negative = inhibition": "-24.9% (inactive)"}, {"smiles": "CSc1ccc2c(c1)C(N1CCN(C)CC1)Cc1ccccc1S2", "note": "(stereo not drawn)", "activity, negative = inhibition": "-12.2% (inactive)"}, {"smiles": "C=Cc1c(C)c2cc3[nH]c(cc4nc(cc5nc(cc1[nH]2)C(C)=C5CCC(=O)O)C(CCC(=O)O)=C4C)c(C)c3C=C", "activity, negative = inhibition": "0.782% (inactive)"}, {"smiles": "CN(C)CCN(Cc1ccccc1)c1ccccn1", "activity, negative = inhibition": "9.83% (inactive)"}, {"smiles": "OCc1cc(C(O)CNCCCCCCOCCCCc2ccccc2)ccc1O", "note": "(stereo not drawn)", "activity, negative = inhibition": "11.7% (inactive)"}, {"smiles": "O=C(O)CN1C(=O)c2cccc3cccc(c23)C1=O", "activity, negative = inhibition": "9.3% (inactive)"}, {"smiles": "COC(=O)C1=C(C)NC(C)=C(C(=O)OC)C1c1ccccc1[N+](=O)[O-]", "activity, negative = inhibition": "-10.5% (inactive)"}, {"smiles": "CC1=C(/C=C/C(C)=C/C=C/C(C)=C/C(=O)O)C(C)(C)CCC1", "activity, negative = inhibition": "-10.9% (inactive)"}, {"smiles": "CCCCN(CCCC)CC(O)c1cc(Cl)cc2c1-c1ccc(Cl)cc1/C2=C/c1ccc(Cl)cc1", "note": "(stereo not drawn)", "Potency": "0.0141 µM (active)"}, {"smiles": "CC(=O)Oc1ccc(C2(c3ccc(OC(C)=O)cc3)C(=O)Nc3ccccc32)cc1", "Potency": "inactive"}, {"smiles": "CN1CCCCC1CCN1c2ccccc2Sc2ccc(S(C)=O)cc21", "note": "(stereo not drawn)", "activity, negative = inhibition": "8.25% (inactive)"}, {"smiles": "CNCCC(Oc1ccc(C(F)(F)F)cc1)c1ccccc1", "note": "(stereo not drawn)", "activity, negative = inhibition": "-21.6% (inactive)"}, {"smiles": "CN1CCN(C2Cc3ccccc3Sc3ccc(Cl)cc32)CC1", "note": "(stereo not drawn)", "activity, negative = inhibition": "-9.64% (inactive)"}, {"smiles": "Cc1c(O)cccc1C(=O)N[C@@H](CSc1ccccc1)[C@H](O)CN1C[C@H]2CCCC[C@H]2C[C@H]1C(=O)NC(C)(C)C", "Potency": "10 µM (active)"}, {"smiles": "O=C1NC(=O)[C@@]2(CCOc3ccc(F)cc32)N1", "activity, negative = inhibition": "-1.05% (inactive)"}]}]}
